From the supplement of paper PMC6124720
Counter-ions that a name gives are not always drawn. Values without a mark were called inactive.

Tested on: Pseudogymnoascus destructans 20631-21
Assay: growth activity index (DuctApe, 0 = no growth, 9 = maximal growth) (index 0-9); higher = more fungal growth (less inhibition), active = 0 or less; extreme values may be limits of the assay
Settings: concentration level (1-4, increasing; Biolog proprietary): 1; temperature: 13 °C; YPD
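Further: biolog Phenotype Microarray plates PM21–25, OD595 followed daily over 11 days, growth curves converted to index, mean of two independent experiments.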

| Compound | growth activity index |
| --- | --- |
| c1ccc(-c2ccccn2)nc1 [2,2`-Dipyridyl] (Biolog plate: PM21) | 5 |
| [Cl][Mn][Cl] [Manganese chloride] (Biolog plate: PM21) | 4 |
| OB(O)O [Boric acid] (Biolog plate: PM22) | 5.33 |
| CN(C)[C@@H]1C(O)=C(C(N)=O)C(=O)[C@@]2(O)C(O)=C3C(=O)c4c(O)ccc(Cl)c4[C@@](C)(O)[C@H]3C[C@@H]12 [Chlortetracycline] (Biolog plate: PM24) | 5.67 |
| N[C@H](CO)C(=O)O [D-Serine] (Biolog plate: PM22) | 5 |
| CC(C)Cc1ccc(C(C)C(=O)O)cc1 (centres undefined) [Ibuprofen] (Biolog plate: PM25) | 4.33 |
| NO [Hydroxylamine] (Biolog plate: PM23) | 4 |
| O=P(O)(O)OP(=O)(O)O [Sodium pyrophosphate] (Biolog plate: PM24) | 5.67 |
| CCCCCCCCCCCC[N+](C)(C)C [Dodecyltrimethyl ammonium bromide] (Biolog plate: PM21) | 4.25 |
| [Na+].[O]=[V](=[O])[O-] [Sodium metavanadate] (Biolog plate: PM22) | 5 |
| [Cl-].[Li+] [Lithium chloride] (Biolog plate: PM22) | 0 (active) |
| O=C(O)/C=C/c1ccccc1 [Cinnamic acid] (Biolog plate: PM25) | 5 |
| O=C([O-])c1ccccc1O.[Na+] [Sodium Salicylate] (Biolog plate: PM25) | 4.67 |
| [Cl][Cu][Cl] [Cupric chloride] (Biolog plate: PM23) | 4.33 |

Same assay, conditions: concentration level (1-4, increasing; Biolog proprietary): 2; temperature: 13 °C; YPD

| Compound | growth activity index |
| --- | --- |
| C[C@H]1c2cccc(O)c2C(=O)C2=C(O)[C@]3(O)C(=O)C(C(N)=O)=C(O)[C@@H](N(C)C)[C@@H]3[C@@H](O)[C@@H]21 [Doxycycline] (Biolog plate: PM23) | 5 |
| CO/N=C(\C(=O)N[C@@H]1C(=O)N2C(C(=O)O)=C(CSc3nc(=O)c(O)nn3C)CS[C@H]12)c1csc(N)n1 [Ceftriaxone] (Biolog plate: PM22) | 0 (active) |
| On1ccccc1=S [1-Hydroxypyridine-2-thione (pyrithione)] (Biolog plate: PM21) | 4 |
| NCCSCC(N)C(=O)O (centres undefined) [Thialysine] (Biolog plate: PM24) | 4 |
| C=C(CC[C@]12O[C@H](C(=O)O)[C@@](O)(C(=O)O)[C@](C(=O)O)(O1)[C@H](OC(=O)/C=C/[C@@H](C)C[C@@H](C)CC)[C@H]2O)[C@@H](OC(C)=O)[C@H](C)Cc1ccccc1 [Zaragozic acid A] (Biolog plate: PM24) | 5.33 |
| NCC(=O)NO [Glycine hydroxamate] (Biolog plate: PM22) | 3.67 |
| N=C(N)N [Guanidine hydrochloride] (Biolog plate: PM21) | 5 |
| O=S(=O)([O-])[O-].[Cu+2] [Copper (II) sulfate] (Biolog plate: PM21) | 6 |
| [Cl-].[Cl-].[Zn+2] [Zinc chloride] (Biolog plate: PM21) | 6.75 |
| [I-].[K+] [Potassium iodide] (Biolog plate: PM22) | 0 (active) |
| Cc1cc(N)c2ccccc2[n+]1CCCCCCCCCC[n+]1c(C)cc(N)c2ccccc21 [Dequalinium chloride] (Biolog plate: PM23) | 4.67 |
| N=C(N)c1ccccc1 [Benzamidine] (Biolog plate: PM22) | 0 (active) |
| O=NO [Sodium Nitrite] (Biolog plate: PM23) | 2.67 |
| NC[C@@H]1O[C@H](O[C@H]2[C@@H](O)[C@H](O[C@@H]3[C@@H](O)[C@H](N)C[C@H](N)[C@H]3O[C@H]3O[C@H](CN)[C@@H](O)[C@H](O)[C@H]3N)O[C@@H]2CO)[C@H](N)[C@@H](O)[C@@H]1O [Neomycin] (Biolog plate: PM21) | 5 |
| O=C(O)CCC(=O)O [Succinic acid] (Biolog plate: PM25) | 3.33 |
| NC(N)=NCCC[C@H](N)C(=O)NO [L-Arginine hydroxamate] (Biolog plate: PM22) | 5 |
| O=C(O)CN(CCOCCOCCN(CC(=O)O)CC(=O)O)CC(=O)O (Biolog plate: PM24) | 4.33 |
| NC[C@H]1O[C@H](O[C@H]2[C@H](O)[C@@H](O[C@H]3O[C@H](CO)[C@@H](O)[C@H](N)[C@H]3O)[C@H](N)C[C@@H]2N)[C@H](O)[C@@H](O)[C@@H]1O [Kanamycin] (Biolog plate: PM25) | 5 |
| [Cl][Pd][Cl] [Palladium(II) Chloride] (Biolog plate: PM25) | 4 |
| CSc1ccc2c(c1)N(CCC1CCCCN1C)c1ccccc1S2 (centres undefined) [Thioridazine] (Biolog plate: PM24) | 1.33 |

| Compound | growth activity index |
| --- | --- |
| C[C@@H]1[C@H](O)[C@@H](C)/C=C/C=C/C=C/C=C/C=C/C=C/C=C/[C@H](O[C@@H]2O[C@H](C)[C@@H](O)[C@H](N)[C@@H]2O)C[C@@H]2O[C@](O)(C[C@@H](O)C[C@@H](O)[C@H](O)CC[C@@H](O)C[C@@H](O)CC(=O)O[C@H]1C)C[C@H](O)[C@H]2C(=O)O [Amphotericin B] (Biolog plate: PM24) | 1.33 |
| NC(N)=S [Thiourea] (Biolog plate: PM21) | 0 (active) |
| [Cl][Co][Cl] [Cobalt (II) chloride] (Biolog plate: PM23) | 4 |
| c1ccc(-c2nn(-c3ccccc3)[n+](-c3cccc4ccccc34)n2)cc1 [Tetrazolium violet] (Biolog plate: PM25) | 3 |
| O=c1cn[nH]c(=O)[nH]1 [6-Azauracil] (Biolog plate: PM24) | 4 |
| Nc1[nH]c(=O)ncc1F [5-Fluorocytosine] (Biolog plate: PM25) | 4 |
| c1ccc(-c2ccccn2)nc1 [2,2`-Dipyridyl] (Biolog plate: PM21) | 5 |
| [Cl][Mn][Cl] [Manganese chloride] (Biolog plate: PM21) | 5.25 |
| OB(O)O [Boric acid] (Biolog plate: PM22) | 0.333 |
| CN(C)[C@@H]1C(O)=C(C(N)=O)C(=O)[C@@]2(O)C(O)=C3C(=O)c4c(O)ccc(Cl)c4[C@@](C)(O)[C@H]3C[C@@H]12 [Chlortetracycline] (Biolog plate: PM24) | 4.33 |
| N[C@H](CO)C(=O)O [D-Serine] (Biolog plate: PM22) | 4.67 |
| CC(C)Cc1ccc(C(C)C(=O)O)cc1 (centres undefined) [Ibuprofen] (Biolog plate: PM25) | 4.67 |
| NO [Hydroxylamine] (Biolog plate: PM23) | 4 |
| O=P(O)(O)OP(=O)(O)O [Sodium pyrophosphate] (Biolog plate: PM24) | 4.67 |
| CCCCCCCCCCCC[N+](C)(C)C [Dodecyltrimethyl ammonium bromide] (Biolog plate: PM21) | 0 (active) |
| [Na+].[O]=[V](=[O])[O-] [Sodium metavanadate] (Biolog plate: PM22) | 4.33 |
| [Cl-].[Li+] [Lithium chloride] (Biolog plate: PM22) | 0 (active) |
| O=C(O)/C=C/c1ccccc1 [Cinnamic acid] (Biolog plate: PM25) | 4.67 |
| O=C([O-])c1ccccc1O.[Na+] [Sodium Salicylate] (Biolog plate: PM25) | 3.33 |
| [Cl][Cu][Cl] [Cupric chloride] (Biolog plate: PM23) | 5.33 |
